Source: publication PMC10163288
These entries were drawn from the full list. No count for the full screen is at hand.

B1: il2ra_site2_2erj_normal_mot_HHH_b1_08185_000000063_0001_41_55_H_._HHH_b1_04971_af2_0001_0000600015_0000001_0 (protein)
chain: SSSSSDSAEEALELAKEAYEKGDRSEVELILRYLELSLEDANDPRVEEAYELVEELLEELSSSSS
B2: il2ra_site2_3nfp_normal_mot_HHH_b1_01086_000000225_0001_20_36_H_._HHH_b2_03611_0001_0000300035_0000001_0 (protein)
chain: SSSSSEAEEELERLLRELEELLKRDPEEAHRLSARALNLAYEARDFEIFARLADISFALASSSSS
B3: il2ra_site1_3nfp_sap_16_mot_5dea99290cf7e133ebc5b763b21a7a39_0001_000000141_0001_34_49_H_._ems_3hC_617_0002_0001_0000300017_0000001_0_0001 (protein)
chain: NDKIAERLVRQAVEQNSPRILKKILEDLERVLGDPEEARERLRELLELVLGDPEEVERLLELAEE
B4: il2ra_site1_3nfp_sap_8_mot_93ec910cbd4ebb8dd092c1ac1e61ab37_0001_1_af2_000000101_0001_16_31_H_._22fa1065b69cf192845a0250a7ccff51_0001_1_0001_0000400021_0000001_ … (protein)
chain: SSSSDSVEWLQEMIERAFENNDRRQLRVLIKILEKAAEQFGDPEVEKLLEEAERLLEELNSSSSS
B5: il2ra_site1_3nfp_normal_mot_HHH_b2_04366_af2_000000103_0001_1_19_H_._d3e5e791db42274430e6ef9f54efc4f5_0001_af2_0001_0000100007_0000001_0_af2pred_0001_af2pred_sw … (protein)
chain: SAKEISELLREAARKDPEVSELLWEALRLFVKNEEEALRLLEELLKELGDPLVEEVLRLLEELAK
B6: il2ra_site1_1z92_sap_8_mot_a31c9f16200a66e5ad31ddff700483a3_0001_1_000000069_0001_19_32_H_._HHH_b1_03395_0001_0000300021_0000001_0_0001_af2pred_0001_af2pred_1 (protein)
chain: PEELAEEARELLENGNPEEARKVLEKLAKELGTEEAFKLDLERAERFTGNPEVALKALIAALARH
B7: il2ra_site2_2erj_normal_mot_HHH_b1_06697_000000025_0001_41_54_H_._HHH_b2_03722_0001_0000300007_0000001_0_af2pred_0001_1_af2pred_swapped (protein)
chain: SSSSSDKEEVEERVREILEEAEQVRDPREALKILEKADRLASENNNEEALELIHEVLQRLSSSSS
B8: il2ra_site2_3nfp_sap_15_mot_HHH_b1_07089_af2_000000257_0001_1_17_H_._51cc31007119fa75359d0ea3f4aa2c22_0001_1_0001_0000100009_0000001_0_0001 (protein)
chain: SSSSSAAEDSVHVLKRELEELGDRESIEELERLLEEIKEHNDPRLLLELYALLLRLYEESSSSSS
B9: il2ra_site1_1z92_sap_21_mot_35b94aac26684153dbcc4bf06a514b74_0001_1_000000068_0001_35_49_H_._HEEHE_2006_af2_0001_0000400023_0000001_0_0001_af2pred_0001_af2pred (protein)
chain: SSSSDEEEAAEEIVREVVEKLGLSEEDREALERDAEQSLRRGISERSVKQALEKAAKRERSSSSS
B10: il2ra_site1_1z92_sap_11_mot_HHH_b2_00249_af2_000000052_0001_39_52_H_._HHH_b2_00616_af2_0001_0000400013_0000001_1_0001_af2pred_0001_af2pred (protein)
chain: SSSSSEKRKEALELFEEANELFKRGNDEEAQELLRRALELAEEAGNRVLARAIEQALEDAESSSS
B11: il2ra_site2_2erj_sap_22_mot_HHH_b2_08130_000000073_0001_1_17_H_._HHH_b1_02674_0001_0000300003_0000001_0_0001 (protein)
chain: SSSSDVEELLEEIEELLRRGDREEAERLLHEAAELAFERNDFELFTEVVEVAHEIDRLRVSSSSS
B12: il2ra_site2_3nfp_normal_mot_HHH_b1_01086_000000225_0001_20_36_H_._HHH_b1_01202_0001_0000300006_0000001_0_af2pred_0001_af2pred_swapped (protein)
chain: SSSSDHERFALRAALLEIEVAIEAGDEKKVEKLIERLEILIKRLNDEEMEELLRKLKEELSSSSS
B13: il2ra_site2_3nfp_normal_mot_HHH_b1_00660_af2_000000090_0001_40_57_H_._HHH_b1_07775_af2_0001_0000100002_0000001_1 (protein)
chain: SSSSDEELEEEVEKLLEEAKKIEDKFEAFALVLRAREIAERLGDEELKQLVARVALEIYESSSSS
B14: il2ra_site1_3nfp_normal_mot_eb5a5eebac1e5153f932cc6c3f4b2787_0001_af2_000000065_0001_18_33_H_._31bff7180b20e3ed47766ceefd9934be_0001_af2_0001_0000200025_0000001 … (protein)
chain: DEEKELAELIAEAVEKNDPELLEEVVQELLKKLGDPKEASRLFEELLRKAGLSPEEIYLAMELVV
B15: il2ra_site2_2erj_normal_mot_HHH_b1_04373_af2_000000118_0001_18_33_H_._HHH_b1_02368_af2_0001_0000200015_0000001_0 (protein)
chain: SSSSDEELREEVEELLERAREAYEEGDLELVYELAVEAAHFAARNQDEELLELILEVVERLSSSS
B16: il2ra_site1_1z92_normal_mot_HHH_b1_03515_000000289_0001_1_19_H_._HHH_b2_07175_0001_0000100001_0000001_0 (protein)
chain: SSSSDRLERAAEIIVRVAVEANGLSEEQEKELEELARELVERGLDPLEIIKLLDRLAAELSSSSS
B17: il2ra_site2_2erj_sap_28_mot_HHH_b1_06697_000000025_0001_41_54_H_._HHH_b1_07674_0001_0001200015_0000001_1_0001 (protein)
chain: SSSSSDVKEAYEEIAELLARAAHIKDPEEVRKLLEEAERLAEENNDPFARKYVEFARRDFSSSSS
B18: il2ra_site1_1z92_normal_mot_HHH_b2_01902_af2_000000252_0001_25_40_H_._HHH_b1_06549_af2_0001_0000100014_0000001_0_af2pred_dldesign_0_af2pred (protein)
chain: SSSSSPLERAARQYVDAIKEIAGLSDEQYAELLAEAERLAAAGVPVRDIAKALDKRAAELLSSSS

biological target: il2ra, P01589; test: yeast display titration
Sequence (P01589 whole entry): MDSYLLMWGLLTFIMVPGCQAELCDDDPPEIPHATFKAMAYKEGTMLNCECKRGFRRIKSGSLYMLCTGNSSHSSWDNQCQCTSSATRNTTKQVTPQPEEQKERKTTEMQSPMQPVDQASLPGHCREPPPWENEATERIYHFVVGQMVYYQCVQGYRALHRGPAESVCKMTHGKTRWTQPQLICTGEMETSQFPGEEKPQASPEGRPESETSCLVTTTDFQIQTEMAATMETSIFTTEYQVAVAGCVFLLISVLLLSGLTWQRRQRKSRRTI

Apparent Kd, inactive:
B1 no binding seen
B2 no binding seen
B3 no binding seen
B4 no binding seen
B5 no binding seen
B6 no binding seen
B7 no binding seen
B8 no binding seen
B9 no binding seen
B10 no binding seen
B11 no binding seen
B12 no binding seen
B13 no binding seen
B14 no binding seen
B15 no binding seen
B16 no binding seen
B17 no binding seen
B18 no binding seen
